Data published in PubChem BioAssay (Tox21).
Where “and” joins values, the source holds several entries; their conditions need not be identical. Equal entries are not always repeated. Inconclusive results are not listed. Entries that show only a call come without a potency. Some structures have more than one record in an assay (separate samples or runs), and their calls can disagree. Calls of active or inactive are those of the source. Unless noted, the call rests on the fitted dose curve.

Assays:
[1] = Nuclear factor erythroid 2-related factor 2/antioxidant responsive element (Nrf2/ARE) small molecule agonists: qHTS cell viability counter screen in human keratinocytes (AID 1919968; active means well fitted curve in the direction sought with a large enough effect in the repeat runs; an effect the other way counts as inactive or inconclusive; further: nearly all actives have a fitted effect of over 55% in size; further: potency means the concentration at half of the fitted maximal effect)
In short: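 In human HaCaT keratinocytes stably expressing an ARE-driven luciferase, compound exposure lasted 23 h at 37 C under 5% CO2. Viable cells are quantified with a protease-based fluorogenic reagent (CellTiter-Fluor) read 1 h after addition.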

[2] = target: Gonadotropin-releasing hormone receptor (Homo sapiens) (UniProt P30968); assay: Human gonadotropin-releasing hormone receptor (GnRHR) small molecule agonists, calcium flux assay in GnRHR-HEK293 cells (AID 1920063); further: nearly all actives have a fitted effect of over 35% in size; further: potency means the concentration at half of the fitted maximal effect
In short: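 Intracellular calcium rise is the read-out: engineered human GnRHR HEK293 cells, dye-loaded, are exposed to DMSO-dissolved compounds and fluorescence at Ex/Em 480/540 is tracked for 3 min.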

[3] = target: KiSS-1 receptor (Homo sapiens) (UniProt Q969F8); assay: Human kisspeptin (KISS1R) small molecule agonists, calcium flux assay in KISS1R-HEK293 cells (AID 1920064; active means well fitted curve in the direction sought with a large enough effect in the repeat runs; an effect the other way counts as inactive or inconclusive)
In short: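 Concentration-response testing used 15 concentrations in triplicate on human KISS1R-expressing HEK293 cells. Calcium-dependent fluorescence (Ex/Em 480/540) was followed kinetically for 3 min after compound transfer.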

[4] = p53 small molecule agonists, cell-based qHTS assay with human liver microsomes (AID 1963577)
In short: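 p53RE-bla reporter cells were pre-incubated 5 h at 37 C, then treated with compounds plus human liver microsomes (0.5 mg/mL final) and NADPH (0.5 mg/mL final) for 16 h at 37 C. Beta-lactamase activity was read by LiveBLAzer fluorescence after 2 h at room temperature.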

[5] = p53 small molecule agonists, cell-based qHTS assay with rat liver microsomes (AID 1963578)
In short: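 p53RE-bla cells were exposed to compounds together with rat liver microsomes (0.5 mg/mL final) and NADPH (0.5 mg/mL final) for 16 h at 37 C, then read by LiveBLAzer beta-lactamase fluorescence after 2 h at room temperature.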

[6] = p53 small molecule agonists, cell-based qHTS assay with human liver microsomes: qHTS cell viability counter screen (AID 1963579); further: nearly all actives have a fitted effect of over 45% in size; further: potency means the concentration at half of the fitted maximal effect
In short: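 p53RE-bla cells (4,000/well) were pre-incubated 5 h at 37 C, then given compounds in DMSO plus human liver microsomes (0.5 mg/mL final) and NADPH (0.5 mg/mL final) for 16 h at 37 C. Viability was read by CellTiter-Glo luminescence.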

[7] = p53 small molecule agonists, cell-based qHTS assay with rat liver microsomes: qHTS cell viability counter screen (AID 1963580); further: nearly all actives have a fitted effect of over 45% in size; further: potency means the concentration at half of the fitted maximal effect
In short: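 After the beta-lactamase ratio was read, CellTiter-Glo was added to the same wells and luminescence measured at 30 min; cells had been treated 16 h at 37 C with compounds, rat liver microsomes and NADPH (0.5 mg/mL final each).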

[8] = p53 small molecule agonists, cell-based qHTS assay: qHTS cell viability counter screen (AID 1963581); further: nearly all actives have a fitted effect of over 45% in size; further: potency means the concentration at half of the fitted maximal effect
In short: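 Luminescence from CellTiter-Glo, reflecting ATP content, serves as the cytotoxicity measure; it is taken after the 2 h reporter substrate step in HCT-116 p53RE-bla cells dosed for 16 h at 37 C.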

[9] = target: 5-hydroxytryptamine receptor 2A (Homo sapiens) (UniProt P28223); assay: 5-hydroxytryptamine receptor 2A (HTR2A) small molecule antagonists, cell-based qHTS assay (AID 1963586); further: nearly all actives have a fitted effect of over 45% in size; further: potency means the concentration at half of the fitted maximal effect
In short: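 CHO cells stably expressing human HTR2A were plated for 18 h at 37 C, then loaded with calcium dye for 1 h. Compounds were preincubated 5 min at room temperature before DOI (4 nM solution) was added. Kinetic fluorescence was read for 3 min.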

[10] = target: 5-hydroxytryptamine receptor 2A (Homo sapiens) (UniProt P28223); assay: 5-hydroxytryptamine receptor 2A (HTR2A) small molecule agonists, cell-based qHTS assay (AID 1963587); further: nearly all actives have a fitted effect of over 30% in size; further: potency means the concentration at half of the fitted maximal effect
In short: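 CHO cells stably expressing human HTR2A, plated 18 h, loaded with calcium dye 1 h at 37 C. Agonist mode: compounds added and intracellular calcium fluorescence recorded kinetically for 2 min at 1 sec intervals.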

[11] = target: Muscarinic acetylcholine receptor M1 (Homo sapiens) (UniProt P11229); assay: Cholinergic receptor muscarinic 1 (CHRM1) small molecule antagonists, cell-based qHTS assay (AID 1963588); further: nearly all actives have a fitted effect of over 40% in size; further: potency means the concentration at half of the fitted maximal effect
In short: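 Compounds were tested at 15 concentrations in three independent runs. Dye-loaded CHRM1-CHO cells were exposed 5 min at room temperature before stimulation by acetylcholine added at 50nM. Intracellular calcium was read kinetically on FDSS for 3 min.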

[12] = target: Muscarinic acetylcholine receptor M1 (Homo sapiens) (UniProt P11229); assay: Cholinergic receptor muscarinic 1 (CHRM1) small molecule agonists, cell-based qHTS assay (AID 1963589); further: nearly all actives have a fitted effect of over 35% in size; further: potency means the concentration at half of the fitted maximal effect
In short: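 Fluorescent calcium dye reports M1 activation in stably transfected CHO cells. Compounds, 15 concentrations, added after 1 h dye loading at 37 C; kinetic reading at 1 sec intervals.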

[13] = cAMP Responsive Elements (CRE) small molecule antagonists, cell-based qHTS assay (AID 1963591; active means well fitted inhibition curve with a large enough effect in the signal ratio in the repeat runs, not every such curve was filed as active; the % refers to the signal ratio)
In short: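 Stimulation used NKH477 at a final 0.25 uM for 3 h in compound-treated CRE-bla HEK293T cells, seeded 18 h beforehand. Reporter activity was measured with LiveBLAzer B/G FRET substrate after 2 h at room temperature.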

[14] = target: Beta-2 adrenergic receptor (Homo sapiens) (UniProt P07550); assay: Adrenergic beta2 receptor (ADRB2) small molecule antagonists, cell-based qHTS assay (AID 1963592); further: nearly all actives have a fitted effect of over 50% in size; further: potency means the concentration at half of the fitted maximal effect
In short: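 Assay format: CHO-ADRB2 cells, 18-20hr seeding at 37C/5% CO2, then compound plus 1nM isoproterenol agonist mix for 0.5hr RT. Homogeneous time-resolved fluorescence cAMP detection after 1hr, expressed as 665/615 nm ratio.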

[15] = target: D(2) dopamine receptor (Homo sapiens) (UniProt P14416); assay: Dopamine D2 receptor (DRD2) small molecule agonists, cell-based qHTS assay (AID 1963594); further: nearly all actives have a fitted effect of over 35% in size; further: potency means the concentration at half of the fitted maximal effect
In short: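 HEK293 cells stably expressing human DRD2, pre-treated with PDE inhibitor Ro20-1724 (0.1 mM final) and compound 10 min at room temperature, then stimulated with NKH477 (200nM […]) for 30 min. cAMP read by HTRF (665/620 nm).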

[16] = target: D(2) dopamine receptor (Homo sapiens) (UniProt P14416); assay: Dopamine D2 receptor (DRD2) small molecule antagonists, cell-based qHTS assay (AID 1963595; active means well fitted inhibition curve with a large enough effect in the signal ratio in the repeat runs, with a control signal flat; the % refers to the signal ratio; further: potency means the concentration at half of the fitted maximal effect)
In short: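 Cells were plated and grown for 24 h at 37 °C. Ro20-1724 (0.1 mM final) went in first, then compound for 10 min. NKH477 (200 nM) with quinpirole (12 nM) followed for 30 min at RT, then HTRF detection reagents for 1 h.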

[17] = p53 small molecule agonists, cell-based qHTS assay (AID 1963582; active means well fitted activation curve with a large enough effect in the signal ratio in the repeat runs, not every such curve was filed as active; the % refers to the signal ratio)
In short: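 After plating, p53RE-bla cells sat 5 h in the incubator; compounds or DMSO vehicle were pinned in; a 16 h incubation at 37 C followed; FRET substrate was added and, 2 h later at RT, fluorescence was measured.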

[18] = cAMP Responsive Elements (CRE) small molecule agonists, cell-based qHTS assay (AID 1963590)
In short: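 Compound exposure lasted 3 h at 37 C/5% CO2 in CRE-bla HEK 293T cells grown in assay medium with 10% dialyzed FBS and 25 mM HEPES. Reporter signal came from LiveBLAzer B/G FRET substrate, 2 h, room temperature.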

[19] = target: Beta-2 adrenergic receptor (Homo sapiens) (UniProt P07550); assay: Adrenergic beta2 receptor (ADRB2) small molecule agonists, cell-based qHTS assay (AID 1963593);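 further: CHO cells stably overexpressing human ADRB2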
In short: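 CHO cells stably over-expressing ADRB2 were plated overnight at 37C, then dosed with compounds plus a stimulation mix containing 100uM IBMX and 25uM Ro-20-1724 for 0.5hr at room temperature. cAMP was measured by HTRF competition, 1hr.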

[20] = G protein-coupled receptor (GPCR) small molecule agonists, calcium flux assay: HEK293 wild type cell line counter screen (AID 1920065)
In short: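 Fluorescence intensity signals activation. After overnight (18 h) culture and a 1 h calcium dye load at 37 C, compounds are added by pin tool and the plate read at 480/540 nm for 3 min in 1 s steps.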

Sequence of Beta-2 adrenergic receptor (Homo sapiens) (P07550 whole entry, looked up): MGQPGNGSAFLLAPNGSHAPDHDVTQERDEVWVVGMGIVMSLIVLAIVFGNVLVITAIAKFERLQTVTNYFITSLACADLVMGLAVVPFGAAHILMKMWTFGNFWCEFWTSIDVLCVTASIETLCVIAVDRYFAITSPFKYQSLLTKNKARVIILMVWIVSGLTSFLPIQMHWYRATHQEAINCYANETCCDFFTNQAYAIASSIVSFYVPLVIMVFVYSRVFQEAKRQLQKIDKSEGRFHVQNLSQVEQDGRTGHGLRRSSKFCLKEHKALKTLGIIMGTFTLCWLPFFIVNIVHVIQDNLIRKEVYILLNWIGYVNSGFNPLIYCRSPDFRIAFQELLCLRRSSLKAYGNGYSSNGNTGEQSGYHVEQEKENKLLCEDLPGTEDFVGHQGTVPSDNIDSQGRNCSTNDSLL
Sequence of 5-hydroxytryptamine receptor 2A (Homo sapiens) (P28223 whole entry, looked up): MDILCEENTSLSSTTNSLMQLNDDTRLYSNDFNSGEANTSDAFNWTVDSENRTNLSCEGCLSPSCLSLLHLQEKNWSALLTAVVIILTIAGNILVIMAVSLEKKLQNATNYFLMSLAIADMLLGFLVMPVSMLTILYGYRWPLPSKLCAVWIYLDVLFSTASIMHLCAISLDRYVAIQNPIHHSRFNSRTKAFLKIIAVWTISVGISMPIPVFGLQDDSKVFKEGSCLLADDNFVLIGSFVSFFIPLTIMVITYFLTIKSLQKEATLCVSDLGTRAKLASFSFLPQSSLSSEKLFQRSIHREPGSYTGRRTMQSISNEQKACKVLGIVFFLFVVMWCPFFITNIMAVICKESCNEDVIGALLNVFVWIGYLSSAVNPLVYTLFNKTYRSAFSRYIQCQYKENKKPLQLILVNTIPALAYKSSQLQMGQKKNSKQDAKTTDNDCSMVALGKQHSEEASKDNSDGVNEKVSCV
Sequence of D(2) dopamine receptor (Homo sapiens) (P14416 whole entry, looked up): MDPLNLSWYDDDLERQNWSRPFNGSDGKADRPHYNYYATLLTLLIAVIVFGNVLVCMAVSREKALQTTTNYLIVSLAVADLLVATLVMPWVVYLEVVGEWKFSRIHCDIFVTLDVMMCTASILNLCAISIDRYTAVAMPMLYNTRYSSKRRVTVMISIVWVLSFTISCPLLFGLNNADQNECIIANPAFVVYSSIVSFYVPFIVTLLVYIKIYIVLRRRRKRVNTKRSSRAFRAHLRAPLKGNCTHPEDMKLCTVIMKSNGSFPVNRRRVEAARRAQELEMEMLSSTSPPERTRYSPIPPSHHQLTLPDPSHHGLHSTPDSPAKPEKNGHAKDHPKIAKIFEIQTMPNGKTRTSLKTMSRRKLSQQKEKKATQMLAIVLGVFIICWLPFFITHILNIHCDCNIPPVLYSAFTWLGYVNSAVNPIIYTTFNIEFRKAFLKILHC
Sequence of Muscarinic acetylcholine receptor M1 (Homo sapiens) (P11229 whole entry, looked up): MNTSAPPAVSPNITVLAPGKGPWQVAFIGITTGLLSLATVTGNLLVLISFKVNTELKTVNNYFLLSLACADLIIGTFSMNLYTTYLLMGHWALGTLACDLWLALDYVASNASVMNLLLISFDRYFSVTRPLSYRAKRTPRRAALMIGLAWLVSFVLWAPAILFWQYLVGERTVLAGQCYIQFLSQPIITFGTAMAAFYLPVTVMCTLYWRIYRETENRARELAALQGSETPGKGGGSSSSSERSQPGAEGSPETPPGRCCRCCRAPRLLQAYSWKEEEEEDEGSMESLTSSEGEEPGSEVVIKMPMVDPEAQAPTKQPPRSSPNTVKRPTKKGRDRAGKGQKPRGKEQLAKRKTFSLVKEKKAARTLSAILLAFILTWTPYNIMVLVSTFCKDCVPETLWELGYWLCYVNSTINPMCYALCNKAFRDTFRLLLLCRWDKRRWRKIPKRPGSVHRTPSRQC
Sequence of KiSS-1 receptor (Homo sapiens) (Q969F8 whole entry, looked up): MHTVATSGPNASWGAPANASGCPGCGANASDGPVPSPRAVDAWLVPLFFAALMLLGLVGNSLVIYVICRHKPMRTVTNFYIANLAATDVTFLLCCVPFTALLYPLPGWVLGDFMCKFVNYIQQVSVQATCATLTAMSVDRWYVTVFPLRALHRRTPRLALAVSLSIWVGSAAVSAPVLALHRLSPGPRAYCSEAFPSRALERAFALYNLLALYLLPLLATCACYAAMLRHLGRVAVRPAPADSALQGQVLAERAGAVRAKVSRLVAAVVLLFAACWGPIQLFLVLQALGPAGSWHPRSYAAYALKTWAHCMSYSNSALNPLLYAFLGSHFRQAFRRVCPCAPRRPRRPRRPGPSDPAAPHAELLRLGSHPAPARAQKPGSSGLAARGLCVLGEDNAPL
Sequence of Gonadotropin-releasing hormone receptor (Homo sapiens) (P30968 whole entry, looked up): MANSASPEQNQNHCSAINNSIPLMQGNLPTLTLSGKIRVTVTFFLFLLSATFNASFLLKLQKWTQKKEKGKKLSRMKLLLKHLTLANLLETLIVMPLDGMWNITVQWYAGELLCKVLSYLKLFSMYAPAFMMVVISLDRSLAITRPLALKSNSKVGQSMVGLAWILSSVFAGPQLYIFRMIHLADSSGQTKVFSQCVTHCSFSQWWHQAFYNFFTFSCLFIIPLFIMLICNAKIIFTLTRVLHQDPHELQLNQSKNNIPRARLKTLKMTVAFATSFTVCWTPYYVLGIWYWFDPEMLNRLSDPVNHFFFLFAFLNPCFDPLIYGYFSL

Compound | Potency [1] | Potency [2] | Potency [3] | Potency [4] | Potency [5] | Potency [6] | Potency [7] | Potency [8] | Potency [9] | Potency [10] | Potency [11] | Potency [12] | Potency [13] | Potency [14] | Potency [15] | Potency [16] | Potency [17] | Potency [18] | Potency [19] | Potency [20]
C[Si](Cn1cncn1)(c1ccc(F)cc1)c1ccc(F)cc1 | inactive | inactive | inactive | inactive | inactive | inactive | inactive | inactive | inactive | inactive | 42.1 µM (active) | inactive | inactive | inactive | inactive | inactive |  |  |  | 
CCCC[N+]1(C)CCCC1 | inactive | inactive | inactive | inactive | inactive |  | inactive | inactive | inactive | inactive | inactive and 5.98 µM (active) and 4.27 µM (active) |  | inactive | inactive | inactive |  | inactive | inactive | inactive | 
CC(C(=O)c1ccccc1)N(C)C (centres undefined) | inactive | inactive | inactive | inactive | inactive | inactive | inactive | inactive |  | inactive | inactive | inactive | inactive | inactive | inactive |  | inactive | inactive | inactive | 
O=C(O)c1ccccc1O | inactive | inactive | inactive |  |  |  |  |  |  |  |  |  | inactive | inactive | inactive | inactive |  | inactive |  | inactive
O=C(O)c1cc(Oc2ccc(C(F)(F)F)cc2Cl)ccc1[N+](=O)[O-] | inactive |  |  |  |  | inactive | inactive | inactive | inactive | inactive | inactive | inactive | inactive | inactive | inactive | inactive |  |  |  | inactive
Cc1cccc(C#N)c1 | inactive | inactive |  | inactive | inactive | inactive |  | inactive | inactive | inactive | inactive | inactive | inactive |  | inactive | inactive | inactive | inactive |  | inactive
Nc1nc(N)nc(NC2CC2)n1 | inactive | inactive |  | inactive | inactive | inactive | inactive | inactive |  |  |  |  |  | inactive |  | inactive | inactive | inactive | inactive | inactive
C[CH2][Hg][S]c1ccccc1C(=O)O | 1.22 µM (active) and 5.96 µM (active) | 38.9 µM (active) | inactive | inactive | inactive | 10.2 µM (active) and 11.2 µM (active) | 18.2 µM (active) and 9.98 µM (active) | 10.2 µM (active) and 11.2 µM (active) | 18.8 µM (active) | 43.6 µM (active) and 21.3 µM (active) | inactive | 54.9 µM (active) and 19 µM (active) |  | 27.3 µM (active) and inactive | 16.6 µM (active) | inactive |  |  |  | 
C[N+](C)(C)CC(=O)[O-] | inactive | inactive |  |  |  | inactive | inactive | inactive | inactive | inactive | inactive | inactive | inactive | inactive | inactive | inactive |  |  | inactive | inactive
CN1C(=O)CN=C(c2ccccc2)c2cc(Cl)ccc21 | inactive | inactive | inactive |  |  |  |  | inactive |  |  |  |  | inactive | inactive | inactive | inactive | inactive | inactive |  | inactive
CCn1cc[n+](C)c1C | inactive | inactive | inactive |  |  | inactive | inactive | inactive | inactive | inactive | inactive | inactive | inactive | inactive | inactive | inactive |  | inactive | inactive | 
C=C(C#N)CCC#N | inactive | inactive | inactive | inactive | inactive | inactive | inactive | inactive | inactive | inactive | inactive | inactive | inactive | inactive | inactive | inactive | inactive | inactive |  | 
BrCCc1ccccc1 | inactive | inactive | inactive | inactive | inactive | inactive | inactive | inactive | inactive | inactive | inactive | inactive | inactive | inactive | inactive | inactive | inactive | inactive | inactive | 
CN(C)CCc1c[nH]c2cccc(OP(=O)(O)O)c12 | inactive |  | inactive | inactive | inactive | inactive | inactive | inactive | 0.0735 µM (active) | 85.5 nM (active) | inactive | inactive | inactive |  | inactive | inactive | inactive | inactive | inactive | inactive
CCCCCCCCCCCC[N+](C)(C)CCOc1ccccc1 | 27.3 µM (active) | 38.9 µM (active) and 16.9 µM (active) |  | inactive | inactive | 45.8 µM (active) and inactive | 45.8 µM (active) and inactive | 45.8 µM (active) and inactive | 133 nM (active) and 46 nM (active) |  | 748 nM (active) and inactive | inactive | inactive | inactive | inactive | 48.6 µM (active) | inactive |  |  | inactive
COc1ccc(C(O)(c2cncnc2)C2CC2)cc1 (centres undefined) | inactive | inactive | inactive |  | inactive | inactive | inactive | inactive | inactive | inactive | inactive | inactive | inactive | inactive |  | inactive | inactive | inactive | inactive | 
Cc1ccccc1O |  | inactive | inactive | inactive | inactive | inactive | inactive | inactive | inactive | inactive | inactive | inactive | inactive | inactive | inactive | inactive | inactive | inactive | inactive | inactive
